Experimental data: PubChem BioAssay AID1851 (National Center for Advancing Translational Sciences (NCATS), 2009)
In all, about 16,000 compounds went through this assay and about 5,700 (36%) were called active. About 24% were inconclusive and are not listed. The list shows a part of the results. A number with no mark means an inactive call. Calls follow the shape of the dose curve; as a rule, active = well fitted curve in the direction sought with a large enough effect; inconclusive = small, poorly fitted or top-dose-only effect, or effect the other way; inactive = no such curve, though single readings can be large or run the other way.

These compounds were tested against Cytochrome P450 1A2 (Homo sapiens) (UniProt P05177) (assay: Cytochrome panel assay with activity outcomes). Conditions: recombinant CYP, pro-luciferin dealkylation, luminescence, p450-cyp1a2; series mostly up to 57.1 µM.
% is scaled to controls: 0 for no effect and ±100 for the full control effect.

Sequence of Cytochrome P450 1A2 (Homo sapiens) (P05177 whole entry, looked up): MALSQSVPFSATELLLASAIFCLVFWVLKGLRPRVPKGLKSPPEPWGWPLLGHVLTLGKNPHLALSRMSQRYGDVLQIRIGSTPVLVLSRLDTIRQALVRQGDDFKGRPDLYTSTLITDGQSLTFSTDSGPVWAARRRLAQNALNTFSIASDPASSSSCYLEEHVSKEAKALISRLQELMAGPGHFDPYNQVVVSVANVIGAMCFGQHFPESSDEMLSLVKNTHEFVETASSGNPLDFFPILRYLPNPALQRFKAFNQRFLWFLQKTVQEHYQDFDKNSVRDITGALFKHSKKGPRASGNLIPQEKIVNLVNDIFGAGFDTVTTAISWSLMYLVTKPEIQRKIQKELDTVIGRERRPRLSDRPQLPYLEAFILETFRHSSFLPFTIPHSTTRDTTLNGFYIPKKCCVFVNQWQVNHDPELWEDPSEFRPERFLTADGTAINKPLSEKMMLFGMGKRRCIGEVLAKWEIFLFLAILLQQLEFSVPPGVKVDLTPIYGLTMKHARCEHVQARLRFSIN

SMILES	activity, negative = inhibition	AC50
CN1CCN(c2ccncc2S(=O)(=O)N2CCN(C)CC2)CC1	-7.43% [at 2.29 µM]	–
Cc1ccc(S(N)(=O)=O)cc1NC(=O)/C=C/c1cccs1	–	12.6 µM (active)
CCc1nc(SCC(=O)NCCc2ccccc2)c2oc3ccccc3c2n1	–	1.58 µM (active)
CCCNC(=O)NS(=O)(=O)c1ccc(Cl)cc1	-1.12% [at 25.6 µM]	–
NCCCCCCCCCCN	–	inactive
O=C1c2ccccc2C(=O)N1CC1CCCO1 (stereo unspecified)	–	14.1 µM (active)
CN(C)CCNC(=O)Cn1nc(-c2ccc(Cl)cc2)ccc1=O	–	inactive
CC1(CCC(=O)OC2CCCCC2)OCCO1	-7.12% [at 11.4 µM]	–
COc1ccc(C(=O)OC(C)CN2CCN(C)CC2)cc1OC (stereo unspecified)	–	inactive
CN[C@]1(C)[C@@H]2CC[C@@H](C2)C1(C)C	–	inactive
CC(C)CC(C(=O)NCC1CCCO1)N(C(=O)Cn1nnc(-c2ccc(F)cc2)n1)c1cccc(C(F)(F)F)c1 (stereo unspecified)	–	inactive
CCc1ccc(C(=O)COC(=O)c2cccc(N3C(=O)c4c(C)nc5ccccc5c4C3=O)c2)cc1	–	inactive
CC(C)CNC(=O)c1ccc(COc2ccc(Cl)cc2Cl)o1	–	14.1 µM (active)
O=c1c(-c2cccs2)nc2cnc(N3CCNCC3)nc2n1C1CC1	–	2 µM (active)
O=C(O)c1ccccc1OP(=O)(O)O	-1.68% [at 25.6 µM]	–
NC(=S)NCCC[C@@H](N)C(=O)O	–	inactive
COc1ccccc1-c1cc(-n2ccnc2)ncn1	–	0.316 µM (active)
CCc1c2c(nc3cccc(C(C)C)c13)-c1cccc(=O)n1C2	–	0.501 µM (active)
Cn1cc(/C=C2/SC(=O)N(CC(=O)Nc3ccc4c(c3)OCO4)C2=O)c2ccccc21	–	inactive
Cc1ccc(NC(=O)Nc2nc(-c3ccc(C)s3)cs2)cc1	–	1.58 µM (active)
Cc1cnc(CNc2ncnc3ccc(-c4ccccc4C(F)(F)F)cc23)cn1	–	12.6 µM (active)
Cc1cc2c(cc1C)NC1=C(N2)O[C@H](c2c[nH]c3ccc(COc4ccccc4)cc23)C1=O	–	2.51 µM (active)
COCCn1c(=O)c(-c2cc(F)cc(F)c2)nc2cnc(Oc3cccc(Cl)c3)nc21	–	5.01 µM (active)

SMILES	activity, negative = inhibition	AC50
NCc1nnn(Cc2ccccc2)c1N	2.27% [at 11.4 µM]	–
CCCCC1CCC(c2nc(-c3ccccn3)no2)CC1 (stereo unspecified)	–	28.2 µM (active)
Clc1ccc(-c2nc3ncccn3c2Nc2ccc3c(c2)OCCO3)cc1	–	6.31 µM (active)
CCn1c(=O)c2[nH]c(-c3ccccc3)nc2n(CC)c1=O	–	1 µM (active)
CCN(CC)CCNC(=O)c1ccc(NC(C)=O)cc1	–	inactive
N[C@H](C(=O)O)[C@@H]1C[C@@H]1C(=O)O	–	inactive
CCCOc1ccc(C(=O)NNC(=S)NC(=O)CC)cc1	–	inactive
COc1ccc(N(C(=O)Cn2nnc3ccccc32)C2(C(=O)NC3CCCC3)CCCCC2)cc1	–	inactive
NS(=O)(=O)c1cc2c(cc1Cl)N[C@@H](CC1CCCC1)NS2(=O)=O	-7.47% [at 25.6 µM]	–
COC(=O)N1CCC2(CC1)CN(c1ccccc1)C2	–	inactive
CCN(CC)CCOC(=O)[C@@H](c1ccccc1)C1CCCCC1	–	1.26 µM (active)
COc1ccc(C(=O)N2CCC3(CC2)CN(C(=O)NC(C)C)C3)cc1	–	inactive
CN(CC(=O)O)CC(=O)O	-5.93% [at 2.29 µM]	–
CN(C)C(=O)c1ccc(-c2cncnc2NCc2cccs2)cc1	–	20 µM (active)
C[N+](C)(C)c1cc2c(nn1)Nc1ccccc1S2	–	2 µM (active)
CCC(CC)c1nnc(NC(=O)COc2ccc3c(C)cc(=O)oc3c2)s1	–	inactive
CN(C)C(=O)c1ccc(-c2cncnc2-n2ccnc2)cc1	–	20 µM (active)
CC(C)NC(=O)N1CCCC2(CCN(C(=O)c3cc(C(F)(F)F)cc(C(F)(F)F)c3)CC2)C1	–	inactive
CN(C)c1ncc2nc(-c3ccc(Cl)cc3)c(=O)n(Cc3ccc(F)cc3)c2n1	–	5.01 µM (active)
O=C1C2=C(Nc3cc([N+](=O)[O-])ccc3N2)O[C@@H]1c1c[nH]c2ccc(COc3ccccc3)cc12	–	2.51 µM (active)
O=C(O)[C@@H]1[C@@H](C(=O)NCc2cccnc2)[C@@H]2C=C[C@@H]1O2	-0.421% [at 2.29 µM]	–
CCOC(=O)NC(=O)CSc1nc2ccc(OCC)cc2[nH]1	–	2.51 µM (active)
Nc1ccc(N=Nc2c(S(=O)(=O)O)cc3ccccc3c2S(=O)(=O)O)cc1	-20.9% [at 2.29 µM]	–
